Laboratory results published in PubChem BioAssay (EPA / NIEHS).
Results filed as inconclusive are left out. Activity calls are given as the source filed them. How the source made its calls: active means hit-call score of the fitted dose curve at least 0.9, where 1 is the maximum; inconclusive means response in the unintended direction; inactive means score below 0.9.

Assay: Tanguay_ZF_120hpf_BRAI_legacy: (Legacy) Oregon State University Tanguay Lab 120 Hour Post-fertilization zebrafish Assay for Brain Malformation (AID 2283641)
Experimental: Tanguay_ZF_120hpf_legacy is a whole embryo, multiplexed endpoint assay using zebrafish larvae exposed for 120 hours post fertilization on a 96-well plate.Tanguay_ZF_120hpf_BRAI_legacy is one of one assay component(s) measured or calculated from the Tanguay_ZF_120hpf_legacy assay. It is designed to make measurements of zebrafish development as detected with brightfield microscopy of developing zebrafish embryos.Data from the assay component Tanguay_ZF_120hpf_BRAI_legacy was analyzed into 1 assay endpoints. This assay endpoint, Tanguay_ZF_120hpf_BRAI_legacy, was analyzed in the positive analysis fitting direction relative to DMSO as the negative control and baseline of activity. Using a type of morphology reporter, gain-of-signal activity can be used to understand changes in developmentals as they relate to the whole embryo. To generalize the intended target to other relatable targets, this assay endpoint is annotated to the zebrafish development intended target family, where the subfamily is brain morphogenesis.
Zebrafish husbandry: Tropical 5D wild-type adult zebrafish were housed in at an approximate density of 1000 per 100 gallon tank at the Sinnhuber Aquatic Research Laboratory, Oregon State University, Corvallis, OR. Each tank was kept at standard laboratory conditions of 28C on a 14-h light/10-h dark photoperiod in fish water consisting of reverse osmosis water supplemented with a commercially available salt (Instant Ocean). Spawning funnels were placed into the tanks the night prior, and embryos were collected and staged. […] Ten microliters of each row of dilution plate 2 was added to 2 exposure plates. The final DMSO concentration used was 0.64% (vol/vol). Thirty-two embryos were also exposed to 5uM trimethyltin chloride (positive control). Plates were sealed to prevent evaporation and foil covered to reduce light exposure and kept in a 28C incubator. Embryos were statically exposed until 120 hpf. At 24 hpf, embryos were assessed for photomotor response using a custom photomotor response analysis tool (PRAT) and for developmental toxicity endpoints (MO24: mortality at 24 hpf, DP: developmental progression, SM: spontaneous movement, and NC: notochord distortion). At 120 hpf, locomotor activity was measured using Viewpoint Zebralab and assessed for 18 endpoints. Zebrafish acquisition and analysis program (ZAAP), a custom program designed to inventory, acquire, and manage zebrafish data, was used to collect developmental endpoints as either present or absent (i.e., binary responses were recorded). If mortality occurred for an embryo (at either 24 or 120 hpf), the non-mortality endpoints were not measured.

Compound | outcome | AC50
CC(C)(C)OOC(=O)c1ccccc1 | inactive | 
CNC(=O)Oc1cccc2c1OC(C)(C)C2 | inactive | 
CC(C)(C)C(O)(CCc1ccc(Cl)cc1)Cn1cncn1 (stereo not given) | inactive | 
COP(=S)(OC)SCN1C(=O)c2ccccc2C1=O | inactive | 
Cc1ccc(N)cc1 | inactive | 
CCCCCOC(=O)c1ccccc1C(=O)OCCCCC | inactive | 
Cc1ccc(N)c(N)c1 | inactive | 
ClC1=C(Cl)[C@]2(Cl)[C@H]3[C@H]([C@@H]4C=C[C@H]3C4)[C@@]1(Cl)C2(Cl)Cl | inactive | 
CCOC(=O)[C@]1(c2ccccc2)Oc2ccccc2[C@@H]1N | inactive | 
N#CC(Br)Br | inactive | 
Oc1ccccc1Cl | inactive | 
CCOc1cccc(C2(N3CCN(c4ccccc4)CC3)CCC(C)CC2)c1 (stereo not given) | inactive | 
CCC(C)c1ccc(O)cc1 (stereo not given) | inactive | 
Brc1ccc(Oc2ccccc2)cc1 | inactive | 
CC(C)COC(=O)c1ccccc1C(=O)OCC(C)C | inactive | 
Nc1ccc(Cl)cc1N | inactive | 
Oc1ccc2ccc3cccc4ccc1c2c34 |  | 46.1 µM (active)
N#CC(Br)(Br)C(N)=O | inactive | 
ClCCOCCCl | inactive | 
CN(C)c1ccc(C(=O)c2ccc(N(C)C)cc2)cc1 |  | 48.7 µM (active)

Compound | outcome | AC50
CCNS(=O)(=O)C(F)(F)C(F)(F)C(F)(F)C(F)(F)C(F)(F)C(F)(F)C(F)(F)C(F)(F)F |  | 45.5 µM (active)
CCC[CH2][Sn]([Cl])([CH2]CCC)[CH2]CCC | inactive | 
Nc1ccc(N=Nc2ccccc2)cc1 | inactive | 
O=C(Nc1ccccc1)c1ccccc1I | inactive | 
[As]#[In] | inactive | 
OCCCBr | inactive | 
Cc1ccc([N+](=O)[O-])cc1 | inactive | 
O=C(N[C@H](c1ccccc1)[C@@H]1CN2CCC1CC2)c1c(Cl)ccc(C(F)(F)F)c1Cl | inactive | 
CC(C)(OOC(C)(C)c1ccccc1)c1ccccc1 | inactive | 
C[N+](C)(C)CC1CO1 (stereo not given) | inactive | 
CCCCCCCCOC(=O)c1ccc(C(=O)OCCCCCCCC)c(C(=O)OCCCCCCCC)c1 | inactive | 
Clc1ccccc1Cl | inactive | 
CC(C)N(Cc1ccccc1)C(=O)C(C)(C)C | inactive | 
CCN(CC)N=O | inactive | 
Cn1cc(-c2ccccc2)c(=O)c(-c2cccc(C(F)(F)F)c2)c1 | inactive | 
C[C@]12C=CC3=C4CCC(=O)C=C4CC[C@H]3[C@@H]1CC[C@@H]2O |  | 27.1 µM (active)
Nc1ccc(Oc2ccc(N)cc2)cc1 | inactive | 
CN(C)c1ccccc1 | inactive | 
COc1cc(C=O)cc2c1[C@H](COC(N)=O)[C@]1(OC(C)=O)ON2C[C@H]2[C@@H]1N2C(C)=O | inactive | 
c1ccc(NNc2ccccc2)cc1 | inactive | 
